Results: PubChem BioAssay (Tox21)
Values without a mark were called inactive. Records with an inconclusive call do not appear. Entries that show only a call come without a potency. Active and inactive are the calls of the source. Unless noted, calls follow the shape of the dose curve; as a rule, active = well fitted curve in the direction sought with a large enough effect in the repeat runs; inconclusive = weak or mixed curves; inactive = no such curve, though single readings can be large; an effect the other way counts as inactive or inconclusive.

How the values were obtained:
[1] = A CellTox Green Cytotoxicity Assay to monitor cytotoxicity in HepG2 cells - 8 hour (AID 1224890); also: nearly all actives have a fitted effect of over 45% in size
In short: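 Nonlytic assay: viable cells exclude the dye, so fluorescence scales with cell death. HepG2 at 600 cells/well, compounds added after 5 h, signal read across 40 h.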

[2] = qHTS assay to identify small molecule antagonists of the estrogen receptor alpha (ER-alpha) signaling pathway using the BG1 cell line in the presence of 0.1 nM 17-beta-estradiol - cell viability counter screen (AID 1259241); also: nearly all actives have a fitted effect of over 40% in size
In short: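 Cytotoxicity counter-screen: live-cell protease activity measured by fluorescence (30 min reagent step) in the same wells. Cells were VM7Luc4E2 with endogenous ER-alpha and ERE-driven luciferase, treated 22 hr at 37C alongside 0.1 nM 17beta-estradiol final.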

[3] = qHTS assay to identify small molecule antagonists of the androgen receptor (AR) signaling pathway using the MDA cell line in the presence of 0.5 nM R1881 - cell viability counter screen (AID 1259242); also: nearly all actives have a fitted effect of over 45% in size
In short: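 R1881 at 0.5 nM final stimulated MDA-kb2 cells during 16 hr compound treatment at 37C. Cytotoxicity read: CellTiter-Fluor fluorescence after 30 min.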

[4] = target: Estrogen receptor (Homo sapiens) (UniProt P03372); test: qHTS assay to identify small molecule antagonists of the estrogen receptor alpha (ER-alpha) signaling pathway using the BG1 cell line in the presence of 0.1 nM 17-beta-estradiol (AID 1259244); also: nearly all actives have a fitted effect of over 50% in size
In short: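 VM7Luc4E2; 4xERE-luciferase; 0.1 nM E2 final; 22 h co-incubation, 37C; ONE-Glo luminescence after 30 min at room temperature.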

[5] = qHTS assay to identify small molecule HDAC inhibitors (AID 1259364); also: potency is read from the fitted curve at half-maximal effect;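 also: wild-type HCT-116 cells with endogenous class I/II HDAC activity; nearly all actives have a fitted effect of over 45% in size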
In short: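 Relative class I and II HDAC activity is taken from the luminogenic signal in HCT-116 cells, with compound exposure 2 hr and reagent development 30 min at room temperature.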

[6] = qHTS assay to identify small molecule HDAC inhibitors - cell viability counter screen (AID 1259365); also: series mostly up to about 92 µM; nearly all actives have a fitted effect of over 50% in size
In short: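 CellTiter-Glo luminescence (30 min, room temperature) reported viability after a 2 h compound exposure at 37 C. Cells: wild-type HCT-116, 1,500 per well, seeded the night before.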

[7] = qHTS assay to identify small molecule agonists of the sonic hedgehog signaling (Shh) pathway - cell viability counter screen (AID 1259366); also: nearly all actives have a fitted effect of over 50% in size
In short: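 Cytotoxicity counter screen: CellTiter-Fluor reagent added after 23 h compound exposure, then 1 h at 37C and fluorescence read. Cells were 3T3 Gli1-Luc, seeded 2,000 per well and dosed 4 h post-plating.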

[8] = qHTS assay to identify small molecule antagonists of the sonic hedgehog signaling (Shh) pathway - cell viability counter screen (AID 1259367); also: nearly all actives have a fitted effect of over 55% in size
In short: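 Using CellTiter-Fluor, viability of Gli1-Luc reporter 3T3 cells is read by fluorescence in the wells used for the Shh luciferase assay. Treatment lasts 23 hr with conditioned medium, then reagent 1 hr at 37C.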

[9] = qHTS assay to identify small molecule agonists of the sonic hedgehog signaling (Shh) pathway (AID 1259368; calls by dose curve;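 also: NIH/3T3-derived 3T3Gli1-Luc cells carrying a stable Gli1-driven firefly luciferase reporter; series mostly up to about 92 µM; nearly all actives have a fitted effect of over 15% in size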)
In short: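 Mouse fibroblast (NIH/3T3) reporter cells with stably integrated Gli1-Luc were treated 24 hr with compound; firefly luciferase luminescence served as the read-out.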

[10] = target: Estrogen receptor beta (Homo sapiens) (UniProt Q92731); test: qHTS assay to identify small molecule agonists of the estrogen receptor beta (ER-beta) signaling pathway (AID 1259377; active = well fitted activation curve with a large enough effect in the signal ratio in the repeat runs, not every such curve was filed as active; the % refers to the signal ratio)
In short: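 Ratiometric beta-lactamase FRET read-out came after 2 h substrate loading at room temperature. It followed 16 h compound treatment at 37C of GripTite HEK293T cells carrying a UAS-bla reporter, plated in 2% charcoal-stripped FBS medium.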

[11] = target: Estrogen receptor beta (Homo sapiens) (UniProt Q92731); test: qHTS assay to identify small molecule antagonists of the estrogen receptor beta (ER-beta) signaling pathway (AID 1259378; active = well fitted inhibition curve with a large enough effect in the signal ratio in the repeat runs, not every such curve was filed as active; the % refers to the signal ratio)
In short: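 Antagonist mode: compounds added to beta-lactamase reporter HEK293T ER-beta-UAS cells stimulated with E2 (1nM final), 16 hr at 37C. LiveBLAzer B/G FRET substrate, 2 hours room temperature, fluorescence read-out.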

[12] = qHTS assay to identify small molecule agonists of the androgen receptor (AR) signaling pathway in the presence of an antagonist - cell viability counter screen (AID 1259379);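 also: MDA-kb2 human breast cancer cells carrying an MMTV luciferase reporter; series mostly up to about 92 µM; nearly all actives have a fitted effect of over 25% in size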
In short: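 A CellTiter-Fluor read-out measured viability of MDA-kb2 reporter cells (MMTV promoter with AR and GR response elements). Treatment: nilutamide 3.0uM final with compounds at 15 concentrations, 16 hr, 37C, 0% CO2.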

[13] = qHTS assay to identify small molecule agonists of the estrogen receptor beta (ER-beta) signaling pathway - cell viability counter screen (AID 1259380); also: nearly all actives have a fitted effect of over 30% in size
In short: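 Cells used were ER-beta-UAS-bla HEK293T in medium with 2% charcoal-stripped FBS. They were treated for 16 hr at 37C. Viability came from CellTiter-Glo luminescence.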

[14] = qHTS assay to identify small molecule antagonists of the estrogen receptor beta (ER-beta) signaling pathway - cell viability counter screen (AID 1259382); also: series mostly up to about 92 µM; nearly all actives have a fitted effect of over 55% in size
In short: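 Agonist-stimulated (1nM E2) ER-beta-UAS-bla HEK293T cells are incubated with library compounds for 16 hr at 37C. Cell viability is then assessed in the reporter-assay wells by adding CellTiter-Glo and reading luminescence after 30 min.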

[15] = target: Estrogen receptor (Homo sapiens) (UniProt P03372); test: qHTS assay to identify small molecule agonists of the estrogen receptor alpha (ER-alpha) signaling pathway in the presence of an antagonist (AID 1259383; calls by dose curve; also: top concentration of the series differs between compounds; nearly all actives have a fitted effect of over 15% in size)
In short: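 Using VM7Luc4E2 cells seeded 24hr before treatment, antagonist ICI-182,780 (10.0nM final) was added, followed by compounds at 15 concentrations. Plates incubated 22hr; ONE-Glo luminescence quantified reporter activity.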

[16] = qHTS assay to identify small molecule agonists or antagonists of the thyroid stimulating hormone receptor (TSHR) signaling pathway - wild type cell line counter screen (AID 1259384; calls by dose curve)
In short: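 Counter screen in untransfected Hek293: compounds (15-point titration, triplicate) plus phosphodiesterase inhibitor Ro20-1724 added after 18 h plating; 30 min RT. Intracellular cAMP via competitive d2/cryptate immunoassay, 1 h incubation.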

[17] = qHTS assay to identify small molecule antagonists of the sonic hedgehog signaling (Shh) pathway (AID 1259369; calls by dose curve; also: nearly all actives have a fitted effect of over 45% in size)
In short: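 Conditioned medium drives Shh signalling in 3T3Gli1-Luc cells; compounds in DMSO co-applied, 24hr at 37 C, then luciferase luminescence.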

[18] = qHTS assay to identify small molecule phospholipidosis (PLD) inducers (AID 1259344; active = well fitted curve in the direction sought with a large enough effect; an effect the other way counts as inactive or inconclusive)
In short: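 Fluorescent phospholipid staining (LipidTOX Red) measured by automated microscopy in fixed HepG2 cells after 24 h treatment; nuclei counterstained with Hoechst 33342; amiodarone as reference inducer.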

Estrogen receptor beta (Homo sapiens), sequence (Q92731 whole entry, looked up): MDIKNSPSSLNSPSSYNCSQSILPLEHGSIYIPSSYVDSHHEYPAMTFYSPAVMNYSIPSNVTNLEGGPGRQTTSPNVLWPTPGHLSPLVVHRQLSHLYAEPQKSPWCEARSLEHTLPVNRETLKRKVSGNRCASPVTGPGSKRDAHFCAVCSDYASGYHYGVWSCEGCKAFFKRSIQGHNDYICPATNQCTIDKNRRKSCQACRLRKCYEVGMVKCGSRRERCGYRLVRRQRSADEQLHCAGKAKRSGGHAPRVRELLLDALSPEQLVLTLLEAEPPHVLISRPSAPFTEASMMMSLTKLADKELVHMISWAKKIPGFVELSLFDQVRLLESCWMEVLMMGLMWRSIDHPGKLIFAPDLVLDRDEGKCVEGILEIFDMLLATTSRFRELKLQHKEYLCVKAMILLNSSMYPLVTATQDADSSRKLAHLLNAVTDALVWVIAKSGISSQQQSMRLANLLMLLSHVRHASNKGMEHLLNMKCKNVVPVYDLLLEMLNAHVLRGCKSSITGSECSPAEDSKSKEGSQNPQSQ
Estrogen receptor (Homo sapiens), sequence (P03372 whole entry, looked up): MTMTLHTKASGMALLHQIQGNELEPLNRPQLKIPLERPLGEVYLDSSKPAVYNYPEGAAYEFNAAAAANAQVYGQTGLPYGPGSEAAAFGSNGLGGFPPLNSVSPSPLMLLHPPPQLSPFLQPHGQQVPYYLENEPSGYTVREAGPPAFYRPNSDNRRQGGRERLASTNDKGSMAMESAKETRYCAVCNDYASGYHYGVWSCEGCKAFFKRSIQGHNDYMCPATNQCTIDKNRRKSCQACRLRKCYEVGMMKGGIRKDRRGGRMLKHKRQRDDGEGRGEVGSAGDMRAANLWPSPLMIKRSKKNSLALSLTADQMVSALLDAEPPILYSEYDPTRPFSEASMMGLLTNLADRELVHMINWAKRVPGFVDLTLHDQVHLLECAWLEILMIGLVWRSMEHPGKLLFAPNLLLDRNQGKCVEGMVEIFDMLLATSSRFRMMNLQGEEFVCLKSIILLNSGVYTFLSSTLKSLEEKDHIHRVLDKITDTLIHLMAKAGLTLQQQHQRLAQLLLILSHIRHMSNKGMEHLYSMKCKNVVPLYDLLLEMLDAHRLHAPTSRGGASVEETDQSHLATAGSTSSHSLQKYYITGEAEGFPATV

Structure (SMILES)	outcome [1]	Potency [2]	outcome [3]	Potency [4]	Potency [5]	outcome [6]	Potency [7]	Potency [8]	outcome [9]	Potency [10]	outcome [11]	Potency [12]	Potency [13]	outcome [14]	outcome [15]	outcome [16]	Potency [17]	outcome [18]
C=C1CC/C=C(\C)CC[C@@H]2[C@@H]1CC2(C)C	inactive	inactive	inactive	inactive	inactive	inactive	inactive	inactive	inactive	inactive	inactive	inactive	inactive	inactive	inactive	inactive	–	–
CCOC(=O)CC(=O)c1ccccc1	inactive	inactive	inactive	inactive	–	inactive	inactive	inactive	inactive	inactive	inactive	inactive	inactive	inactive	inactive	inactive	inactive	–
CCCCOCCOC(=O)COc1nc(Cl)c(Cl)cc1Cl	inactive	inactive	inactive	inactive	inactive	inactive	inactive	inactive	inactive	–	–	inactive	inactive	inactive	inactive	inactive	–	–
CCCCC(CC)COCCO (stereo not drawn)	inactive	inactive	inactive	inactive	inactive	inactive	inactive	inactive	inactive	inactive	inactive	inactive	inactive	inactive	inactive	inactive	inactive	–
Nc1cccc(O)c1	inactive	inactive	inactive	inactive	inactive	inactive	inactive	inactive	inactive	–	–	inactive	inactive	inactive	inactive	inactive	inactive	–
ClCCCl	inactive	inactive	inactive	inactive	inactive	inactive	inactive	inactive	inactive	–	–	inactive	inactive	inactive	–	–	inactive	–
CC1=CCC(C(C)C)=CC1	inactive	inactive	inactive	inactive	inactive	inactive	inactive	inactive	inactive	–	–	inactive	inactive	inactive	inactive	–	inactive	–
CCn1ccc(NS(=O)(=O)c2ccc(N)cc2)nc1=O	inactive	inactive	inactive	inactive	inactive	inactive	inactive	inactive	inactive	inactive	–	inactive	inactive	inactive	inactive	inactive	inactive	–
Cc1cc(NC(=O)C2=C(O)c3ccccc3S(=O)(=O)N2C)no1	inactive	inactive	inactive	–	inactive	inactive	inactive	inactive	inactive	–	–	inactive	inactive	inactive	–	inactive	inactive	inactive
Cc1ccc(C=O)cc1C	inactive	inactive	inactive	inactive	inactive	inactive	inactive	inactive	inactive	inactive	inactive	inactive	inactive	inactive	–	inactive	inactive	–
CCOCCOC(=O)/C=C/c1ccc(OC)cc1	inactive	inactive	inactive	inactive	11.9 µM (active)	inactive	inactive	inactive	inactive	–	–	inactive	inactive	inactive	inactive	inactive	inactive	–
CN(C)CCOCCO	inactive	inactive	inactive	inactive	inactive	inactive	inactive	inactive	inactive	–	–	inactive	inactive	inactive	inactive	inactive	inactive	–
O=S(=O)(O)c1cc(O)c2ccc(Nc3ccccc3)cc2c1	inactive	inactive	inactive	inactive	24.3 µM (active)	inactive	inactive	inactive	inactive	inactive	inactive	inactive	–	inactive	–	–	–	–
BrCCCCCBr	inactive	inactive	inactive	inactive	inactive	inactive	inactive	inactive	inactive	inactive	inactive	inactive	inactive	inactive	inactive	inactive	–	–
CC(=O)c1ccc2c(c1)Cc1ccccc1-2	inactive	inactive	inactive	inactive	27.3 µM (active)	inactive	inactive	inactive	inactive	–	–	inactive	inactive	inactive	inactive	–	–	–
